Hits are enriched below; roughly 1.4% of the tested compounds scored in any of these assays.
FadD28 FP inh = inhibitors of Mycobacterium tuberculosis FadD28 bisubstrate binding; FadD28 bisubstrate probe binding, fluorescence polarization; 360,000 tested, 0.22% active; inhibition, % at 12.5 µM; in the data active = inhibition above about 8.5%, passing the limit was not always enough
PrP UTR inh = inhibition of PrP 5' UTR reporter expression; cell-based PrP 5' UTR mRNA reporter, plate reader; inhibition, % (concentration not given with the values); 340,000 tested, 0.35% active; AID 488862; in the data active = inhibition above about 52%; also: 0 = median of the neutral control wells
Vc quorum ag-1 = inducers of Vibrio cholerae quorum light production without autoinducers; V. cholerae BH1578 lux reporter, luminescence, 6 h; activation, % at 18.7 µM; 350,000 tested, 0.16% active; AID 588436; in the data active = activation mostly above about 9.7%, no sharp cut-off
SSB-PriA inh = K. pneumoniae PriA-SSBct interaction inhibition; inhibition, % at 33 µM; AlphaScreen SSBct-PriA binding, biotinylated peptide; 430,000 tested, 0.6% active; AID 1272365; in the data active = inhibition mostly above about 37%, no sharp cut-off; inactive = mostly below about 20%;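 also: plate controls were negative control peptide for no effect and reference peptide for full effect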
PrPC TRFRET = cell surface PrPC inhibition, primary TR-FRET screen. AID 720596. inhibition, % at 13.8 µM. P04156. 370,000 tested, 0.43% active. TR-FRET read-out; in the data active = inhibition above about 24%; also: 0% = median of the test wells and 100% = reference compound wells
Vc quorum ag-2 = inducers of V. cholerae quorum light production without autoinducers. 620 tested, under 10 active. shares compounds with Vc quorum ag-1. activation, % at 50 µM. V. cholerae BH1578 lux reporter, luminescence, 6 h; call rule not given here
HeLa 24h tox = HeLa cell viability loss at 24 h; activity change, negative = cytotoxicity, % at 35 µM; CellTiter-Glo ATP luminescence; shares compounds with Vc quorum ag-1; 25 tested, under 10 active;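 active = signal drop with fitted half-maximal concentration at or below twice the highest valid dose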
Active calls of the source: *; i = inactive; . = no result given.

SMILES	FadD28 FP inh	PrP UTR inh	Vc quorum ag-1	SSB-PriA inh	PrPC TRFRET	Vc quorum ag-2	others
CCC(O)(CCN1CCCCC1)c1ccccc1 (stereo unspecified)	0.2	-16.7	12.5	-10.5	3.1	0.0
O=C(COC(=O)/C=C/c1ccc(OC(F)F)cc1)NC1CCCCCC1	1.0	-15.2	9.5*	-2.5	-1.4	0.3
CCCc1cc(Nc2ccc(NC(C)=O)cc2)n2ncc(-c3ccccc3)c2n1	.	.	.	14.0	.	.
Cn1cccc1C(=O)OCc1cc(-c2ccco2)on1	-3.5	-71.8	31.0*	-7.1	2.1	39.4
CC(C)(C)OC(=O)NCCCC(CCCNC(=O)OC(C)(C)C)C(=O)O	1.4	-12.1	12.5	-13.0	0.2	0.2
CCc1cccc(NC(=O)CNC(=O)N2CC(=O)Nc3ccccc32)c1	-0.4	-24.7	-3.1	-14.3	3.0	.
COc1ccc(C(=O)COC(=O)c2cccc(-n3cnnn3)c2)c(OC)c1	-0.2	-33.7	12.5	-2.3	6.0	-0.1
Cc1ccc(C)c(NC(=O)CSc2nc3ccccc3nc2N2CCOCC2)c1	-1.8	-6.8	-0.6	6.7	4.4	.
COc1cccc(OCC(=O)NC2CCCCC2)c1	-3.0	-19.8	36.9*	-9.5	-1.2	39.2
Cc1cccc(N2CCN(C(=O)C34CC5CC(CC(C5)C3)C4)CC2)c1C	-1.4	-16.0	22.2*	-7.3	-3.8	0.7
CCC(=O)NCCc1nc(-c2ccccc2)no1	-3.1	-21.5	986.5*	7.2	8.2	715.8
CCC(C)NS(=O)(=O)c1ccc(S(=O)(=O)Nc2cc3c(cc2C(C)=O)OCO3)cc1 (stereo unspecified)	0.0	-19.3	22.2*	-0.9	1.7	0.2
Cc1cc(Br)c(OCc2ccc(C(=O)NN=C3CC4CC=CC34)cc2)c(Br)c1 (stereo unspecified)	.	.	.	19.7	.	.
CCCn1nnnc1SCC(=O)c1ccc2c(c1)OCCO2	-1.8	-37.4	65.1*	11.8	0.0	i
c1cnc2c(c1)ccc1c2ccc2cccnc21	.	.	.	21.4	.	.
Cc1cccc(NC(=O)COc2cccc3ccc(N4CCN(C(=O)c5ccco5)CC4)nc23)c1	.	.	.	8.0	.	.
COc1ccc2nc(SC(C)C(=O)NCC(=O)Nc3ccc(F)c(F)c3F)[nH]c2c1 (stereo unspecified)	-2.5	-47.0	14.3	2.3	7.4	0.0
COc1ccc(CC(=O)N2CCC(Nc3nc4ccccc4n3Cc3ccc(F)cc3)CC2)cc1	-8.1	-6.7	15.4*	9.0	4.8	0.1
CCOC(=O)c1cnc2nc(C(F)(F)F)[nH]n2c1=O	-2.9	-17.2	16.7*	-1.1	0.1	0.4
O=C(Nc1cnc(Oc2ccccc2)nc1)c1cccc(Cl)c1	.	.	.	-18.0	.	.
O=C(NN=C(c1ccccc1)c1ccccn1)c1ccccc1	-4.2	11.3	i	-4.7	3.1	.
CN(C)CCN(C(=O)c1ccccc1)c1nc2ccc(F)cc2s1	.	.	.	-11.0	.	.
Cc1ccc(C2SCCN2S(=O)(=O)c2ccc(I)cc2)cc1 (stereo unspecified)	.	.	.	-10.0	.	.
COc1ccccc1NC(=O)Cc1csc(NC(=S)Nc2ccccc2)n1	-9.8	-29.3	14.3	15.0	1.3	0.4
Cc1ccc(CN2C(=O)CCC2C(=O)NCCN(CC(C)C)CC(C)C)cc1 (stereo unspecified)	-4.4	-14.0	12.5	2.6	8.7	0.2
SMILES	FadD28 FP inh	PrP UTR inh	Vc quorum ag-1	SSB-PriA inh	PrPC TRFRET	Vc quorum ag-2	others
Cc1ccc(-c2n[nH]c(-c3ccccn3)n2)cc1	.	.	.	54.6	.	.
CCS(=O)(=O)Nc1ccc(C(=O)OC)cc1	-3.7	-13.2	16.7*	-5.3	4.8	0.4
NNC(=O)c1[nH]c2ccc(Br)cc2c1-c1ccccc1	0.6	-16.0	i	1.7	6.3	.
Cc1ccc(SCc2nc(-c3cccnc3)no2)cc1	-1.9	-14.3	21.2*	-42.1	-4.7	-0.1
O=C(CSc1cccc2cccnc12)NN=Cc1ccncc1	.	.	.	4.0	.	.
Cc1cc(NC(=O)CCSc2nc(-c3ccco3)cc(C(F)(F)F)n2)no1	-3.8	-11.1	-5.3	-2.2	1.3	.
CCC(Cc1ccccc1)=NNC(=O)CCn1nnc2ccccc21	.	.	.	4.1	.	.
COCc1[nH]nc2c1C1(CCC3(CC1)OCCO3)C(C#N)=C(N)O2	-3.5	-14.7	16.7*	-0.8	2.4	0.0
COc1ccc(OCc2nnc3n2N=C(c2ccc(OC)cc2)CS3)cc1	-3.8	-3.7	27.0	-3.2	13.0	3.4
COc1ccc(-c2noc(-c3cccn(CC(=O)Nc4cccc(C#N)c4)c3=O)n2)cc1OC	.	.	.	-22.0	.	.
COC(=O)C(C)N(c1ccc(C)cc1)S(=O)(=O)c1c(C)[nH]c(=O)[nH]c1=O (stereo unspecified)	-0.1	-1.6	110.7*	-5.2	1.1	0.2
CCN1C(=O)c2cccc3c(NC(=O)c4c(OC)cccc4OC)ccc1c23	.	.	.	-2.0	.	.
Cc1cc(NC(=O)CSc2nc3ccccc3c(=O)n2NC(=O)Cc2ccccc2)no1	.	.	.	-16.0	.	.
NS(=O)(=O)c1ccc(CCNC(=O)CCn2c(=O)[nH]c3ccccc3c2=O)cc1	.	.	.	-37.0	.	.
CC(C)NC(=O)c1cnc(Sc2ncc(C(F)(F)F)cc2Cl)n1C	-2.1	-6.7	12.5	3.8	0.9	-0.1
Cn1c(=O)c2c(nc(SCCN3CCOCC3)n2Cc2cccc3ccccc23)n(C)c1=O	-1.8	-28.4	12.5	5.5	10.6	0.3
Oc1ccc(Cc2ccccc2)c2cccnc12	-3.5	.	-0.3	8.7	-3.4	.
O=C(c1cc(-c2ccc3c(c2)OCO3)on1)N1CCN(c2ccc(F)cc2)CC1	0.5	.	12.5	-10.4	-2.1	0.2
O=C(OCc1cc(=O)n2ccsc2n1)c1ccc(OC(F)F)cc1	-1.2	-10.0	12.8	-11.7	1.4	0.0
O=C(c1cc2ccccc2[nH]1)N1CCC(Oc2cccc3cccnc23)CC1	.	.	.	4.0	.	.
O=C(c1cn(-c2ccccc2)nc1-c1cccs1)N1CCOCC1	-0.5	-19.4	25.0*	13.0	0.2	0.4
CSc1ccccc1NC(=O)c1cc(S(=O)(=O)N(C)C)ccc1N1CCCC1	-3.3	-3.9	-9.8	13.1	5.7	.
Cc1ccc(-c2c(C)sc3ncnc(N4CCN(C)CC4)c23)cc1	.	.	.	5.0	.	.
COc1ccc(Cl)cc1C(=O)N1CCN(c2ccc3nnc(C4CC4)n3n2)CC1	.	.	.	-16.0	.	.
Cn1nc2c(c1NC(=O)c1ccc(S(=O)(=O)N3CCCC3)cc1)CCC2	.	.	.	-12.0	.	.
Cc1ccc(C(=O)OCC(=O)Nc2ccccc2)cc1NC(=O)c1ccco1	1.5	-7.1	6.6	-6.9	-3.0	0.4
CCCc1ccc(-c2cc(C(=O)NN3CCOCC3)c3ccccc3n2)cc1	0.9	-27.6	-0.4	-31.8	15.2	.
O=C(c1ccc2c(c1)OCO2)N(Cc1ccco1)C1(C(=O)NC2CCCCC2)CCCCC1	-0.2	-26.2	16.7*	11.2	3.6	0.2
Cc1cc(C)cc(OC(=O)c2cccnc2)c1	-0.5	-0.9	32.2*	-6.3	-7.8	0.1
O=[N+]([O-])c1ccc(NCCN2CCOCC2)c([N+](=O)[O-])c1	-3.0	-35.3	33.2*	-3.8	-49.6	1.2

High-throughput results (PubChem)
